# uPA surface inh: inhibitors of cell surface uPA generation; cell surface uPA generation assay, qHTS; Potency, µM (series often up to 38.3 µM), inactives show at the highest dose activity change, negative = inhibition, usual class: inhibitors; actives 0.31% (n = 330,000); active = well fitted inhibition curve with a large enough effect; inconclusive = small, poorly fitted or top-dose-only effect; inactive = no such curve, though single readings can be large or run the other way; tested in mouse RAW 264.7 cells; note: potency is the fitted concentration of half-maximal effect; % is set by controls: 0 for no effect and ±100 for the full control effect; nearly all actives have a fitted effect of over 55% in size
# SW480 rerep: inducers of DNA re-replication in SW480 colon cancer cells. SW480 DNA re-replication, Hoechst DNA content imaging, 48 h. Potency, µM (titrated, usually from 46.1 µM), without a hit: at the top dose re-replication activation, usual class: activators. actives 1.8% (n = 340,000). AID 624297; note: potency is the fitted concentration of half-maximal effect; % of control where 0% means no effect; nearly all actives have a fitted effect of over 55% in size
#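 Compounds, transferred as 23 nL by pin tool, were incubated with cells for 48 hr; DNA content per nucleus was then quantified by Hoechst staining and fluorescence plate imaging.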
# Giardia kill: Giardia lamblia killing; Giardia lamblia trophozoite viability; activity change, % at 7.66 µM, hits read low; actives 0.15% (n = 340,000); AID 540267; in the data active = activity change below about -80%; inconclusive = between about -30% and that limit;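 note: parasites exposed to compound for two days anaerobically before the ATP read; % is set by controls: 0 for no effect and ±100 for the full control effect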
#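 Killing of trophozoites was scored by loss of ATP luminescence after a 48 hrs anaerobic exposure to compounds at 37 deg C, using 100 cells per well.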
# MCF10A rereplic: inducers of DNA re-replication in MCF 10A breast cells; MCF 10A DNA re-replication, Hoechst nuclear intensity, 48 h; Potency, µM (top dose mostly 46.1 µM), for inactives: at the top dose activity, positive = re-replication, usual class: activators; actives 2.9% (n = 350,000); AID 624296; note: potency is the fitted concentration of half-maximal effect; % of control where 0% means no effect; nearly all actives have a fitted effect of over 50% in size
# * = called active by the depositor; ? = inconclusive; / = no result shown; ! = a repeat was not active. A selection: hits, their analogues and other compounds. The true share with any hit is near 4.3%. Unless noted, calls come from the whole dose curve; as a rule, active = well fitted activation curve with a large enough effect; inconclusive = small, poorly fitted or top-dose-only effect; inactive = no such curve, though single readings can be large or run the other way.
SMILES,uPA surface inh,SW480 rerep,Giardia kill,MCF10A rereplic
CCOC(=O)c1sc(NC(=O)c2ccc(S(=O)(=O)N3CCCCC3)cc2)nc1-c1ccccc1,-1%,-3%,6,-6%
CCn1nc(C)c(Br)c1C(=O)Sc1ccccc1Cl,1%,23%,12,18µM*
CN(CC(=O)NCc1cccnc1)S(=O)(=O)c1ccc(F)cc1,0%,-6%,19,1%
COc1ccc(-c2nc(Cn3c(SCc4ccc(C)cc4)nc4ccncc43)c(C)o2)cc1OC,8.9µM*,1%,-28,?
CNC(=O)c1c(NC(=O)c2ccc(S(=O)(=O)N3CCCCC3C)cc2)sc2c1CCN(C)C2 (stereo unspecified),-2%,?,9,21µM*
Oc1c(Cl)cc(CN2CCOCC2)c2cccnc12,?,?,5,12µM*
CC(C)(C)c1ccc(C(=O)Nc2cccc(S(=O)(=O)NC3=NCCC3)c2)cc1,4µM*,8%,?,-9%
CCOC(=O)CN1C(=O)S/C(=C\c2ccc(-c3cccc(C(=O)O)c3C)o2)C1=O,2%,15%,1,21%
Cn1c(=O)c2c(nc(CN3CCc4ccccc4C3)n2Cc2cccc(Cl)c2)n(C)c1=O,7.9µM*,3%,-4,?
COc1cc(/C=N/OCC(=O)Nc2cc(C)cc(C)c2)ccc1OCc1ccc(Cl)cc1,-2%,/,-3,20%
N#C/C(=C(/O)CSc1nnc(Cc2cccs2)n1C1CCCCC1)c1nc2ccccc2[nH]1,10%,18µM*,3,?
O=C(Nc1ccc2[nH]ccc2c1)c1ccc(F)cc1,0.89µM*,2%,-83*,3%
CCC(=O)Nc1cccc(C(=O)/C=C/c2ccc(F)cc2)c1,?,10µM*,0,?
O=C1C[C@@H]2c3c(cccc3CN1Cc1ccccc1F)C[C@@H](O)[C@H]2O,4%,-9%,1,-2%
COc1cc(/C=N/Nc2nc(Nc3ccc(C)cc3)nc(-n3nc(C)cc3C)n2)cc(OC)c1OC,/,13µM*,1,?
Cc1ccc(S(=O)(=O)N(CC(=O)Nc2ccccc2C(=O)O)c2ccccc2C)cc1,1%,-10%,11,?
CCN(c1cccc(C)c1)S(=O)(=O)c1c(C)[nH]c(=O)[nH]c1=O,13%,1%,1,19%
CCN(CC(=O)Nc1ccc(NC(C)=O)cc1)C(=O)C1CCCC1,3%,-4%,9,4%
CC(=O)N1c2ccc(S(=O)(=O)N3CCC(C(=O)Nc4ccc(F)cc4)CC3)cc2CC1C (stereo unspecified),-5%,-5%,-1,5%
COc1ccc(-c2ccc3ccccc3n2)cc1,-9%,-9%,-2,-5%
O=C(O)C(C(O)c1ccccc1)[n+]1ccccc1 (stereo unspecified),12%,-1%,-20,-2%
Nc1ccc2nn(-c3ccccc3)nc2c1,-4%,15µM*,-17,18µM*
Cc1ccc(-c2nn(-c3ccccc3)cc2/C=C/C(=O)O)o1,-20%,6%,15,5%
CC1(C)CC(=O)C(C=Nc2ccc(C(=O)c3ccccc3)cc2N=CC2=C(O)CC(C)(C)CC2=O)=C(O)C1,0%,?,-11,5.8µM*
COc1ccc(CS(=O)(=O)/C(Cl)=C(/Cl)C(=O)Nc2ccc(OC)nc2)cc1,11%,0.82µM*,4,0.41µM*
SMILES,uPA surface inh,SW480 rerep,Giardia kill,MCF10A rereplic
O=C(c1ccc([N+](=O)[O-])o1)N1CCOCC1,-2%,-5%,?,-2%
Cn1c(/C=C/c2ccccc2)nc2ccccc21,4µM*,-2%,?,13%
COCCCN=C1NN=C(c2cc(C)n(Cc3ccco3)c2C)CS1,?,5.8µM*,7,?
COC1(OC)C(/C=C/c2ccc(Cl)cc2)C(C#N)(C#N)C1(OC)OC (stereo unspecified),-12%,?,1,6.5µM*
CC1(C)CC(=O)C(C=Nc2ccc(O)c(N=CC3=C(O)CC(C)(C)CC3=O)c2)=C(O)C1,-28%,-6%,-23,-2%
CC12CCC(C[N+](C)(CCC[N+](C)(C)C)C1)C2(C)C (stereo unspecified),/,1%,/,-9%
Cc1ccc(S(=O)(=O)/N=C(/Nc2c(C)cccc2C)c2ccccc2)cc1,10%,-12%,3,-9%
CCOc1ccc(CN2C(=O)c3ccccc3Sc3ccc(C(=O)NCc4ccc5c(c4)OCO5)cc32)cc1,/,/,4,/
O=C(/C=C/c1ccccn1)c1cc(Cl)cc(Cl)c1O,-15%,16µM*,13,21µM*
COc1ccc(CCNC(=O)/C=C/c2ccc3ccccc3n2)cc1OC,-16%,21µM*,-8,16µM*
Cc1ccccc1C(=O)N1CCc2ccccc2C1,-16%,-1%,-2,16µM*
O=[N+]([O-])c1nn(-c2ccc3c(c2)OCCO3)n(O)c1=NCCC1=CCCCC1,-6%,0%,-93*,?
Cc1ccc(-n2c(C)cc(C(=O)COc3cccnc3[N+](=O)[O-])c2C)cc1,-16%,?,?,21µM*
CC(C)(C)C(=O)Nc1nnc(SCc2cccc(F)c2)s1,7%,-10%,16,0.65µM*
Cc1c(CCOC(=O)c2ccc(N3CCOCC3)c([N+](=O)[O-])c2)sc[n+]1CC#N,-7%,27%,1,16µM*
C/C(=N\NC(=O)c1ccc(F)cc1)c1ccc(N2CCOCC2)cc1,-3%,6%,-10,-1%
Cc1cc(-c2csc(NC(=O)c3ccc(C#N)cc3)n2)c(C)n1Cc1ccccc1,2%,-4%,0,-8%
CC/C(=C/c1ccccc1)c1cccc2[nH]c3c(OC)cccc3c12,?,11%,-1,21µM*
Nc1c2c(nc3ccccc13)CCC2,-1%,3%,8,?
CCOC(=O)[C@@H]1CSCCS(=O)(=O)N1Cc1ccccc1Br,3%,15%,-10,-13%
COc1ccc(CCNC(=O)c2cc3c(=O)n4cccc(C)c4nc3n(CC3CCCO3)c2=N)cc1 (stereo unspecified),-4%,8.2µM*,7,9.2µM*
CC(Nc1nc(-c2ccncc2)nc2ccccc12)c1ccccc1 (stereo unspecified),-12%,?,-5,25%
CCSc1nnc(-c2c[nH]c3ccccc23)o1,-1%,-6%,-3,-1%
O=C(Oc1cccc(OC(=O)c2ccco2)c1)c1ccco1,0%,-4%,4,2%
N#Cc1c(-c2ccccc2)cc(-c2ccc(O)cc2)nc1N,?,?,4,23µM*
